# In all, about 310,000 compounds went through this assay and about 14,000 (4.5%) showed an effect of 50% or more. Effects have a minus sign here. The list comes from a sample in which strong results are over-represented; it also holds similar structures and randomly drawn compounds.
# Molecular target: human ether-à-go-go-related gene (hERG) potassium channel (human, UniProt Q12809)
# Assay: primary screen, population patch clamp on CHO cells stably expressing hERG; higher = less effect of the substance
# 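Also: peak tail current of the secondary pulse compared with the same well before compound.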
# human ether-à-go-go-related gene (hERG) potassium channel, sequence (Q12809 whole entry, looked up): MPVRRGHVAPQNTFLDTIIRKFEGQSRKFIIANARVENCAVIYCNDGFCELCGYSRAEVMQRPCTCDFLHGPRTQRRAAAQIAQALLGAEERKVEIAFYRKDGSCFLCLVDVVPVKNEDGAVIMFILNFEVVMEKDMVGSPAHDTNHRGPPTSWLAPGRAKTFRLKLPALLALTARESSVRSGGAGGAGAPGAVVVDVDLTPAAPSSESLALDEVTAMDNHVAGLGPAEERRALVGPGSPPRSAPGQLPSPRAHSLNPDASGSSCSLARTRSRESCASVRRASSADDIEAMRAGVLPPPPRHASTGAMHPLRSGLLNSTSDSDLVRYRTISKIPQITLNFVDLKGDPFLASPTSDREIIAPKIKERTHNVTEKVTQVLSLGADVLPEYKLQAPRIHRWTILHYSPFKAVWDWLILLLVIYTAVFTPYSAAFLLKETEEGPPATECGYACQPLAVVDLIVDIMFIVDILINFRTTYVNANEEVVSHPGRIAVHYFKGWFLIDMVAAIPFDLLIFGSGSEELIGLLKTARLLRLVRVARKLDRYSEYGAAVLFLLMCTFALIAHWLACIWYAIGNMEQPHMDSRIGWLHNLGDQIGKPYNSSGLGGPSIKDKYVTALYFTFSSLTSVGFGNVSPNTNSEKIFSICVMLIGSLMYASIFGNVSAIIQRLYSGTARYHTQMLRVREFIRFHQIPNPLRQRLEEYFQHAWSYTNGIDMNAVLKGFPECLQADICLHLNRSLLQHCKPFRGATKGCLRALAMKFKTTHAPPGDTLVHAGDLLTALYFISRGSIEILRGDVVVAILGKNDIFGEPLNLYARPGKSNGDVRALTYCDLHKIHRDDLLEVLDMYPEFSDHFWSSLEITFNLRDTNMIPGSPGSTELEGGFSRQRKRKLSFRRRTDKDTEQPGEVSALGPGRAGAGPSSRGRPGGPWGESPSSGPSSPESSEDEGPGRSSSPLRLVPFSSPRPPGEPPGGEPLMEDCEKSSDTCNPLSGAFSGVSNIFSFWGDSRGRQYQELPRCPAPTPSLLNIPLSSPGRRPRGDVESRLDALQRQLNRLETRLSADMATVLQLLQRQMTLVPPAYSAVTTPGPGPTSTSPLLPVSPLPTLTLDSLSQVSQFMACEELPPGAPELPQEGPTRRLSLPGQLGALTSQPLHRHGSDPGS
row,SMILES,"hERG current change (%, negative = inhibition) at 10uM [%]"
1,COC(=O)C(C)n1cnc2c(nnn2-c2ccc(C)cc2)c1=O (stereo not shown),-10.6
2,CC1(C)CC(=O)C(C=NCC2CCN(C(=O)Nc3ccc(Cl)c(Cl)c3)CC2)=C(O)C1,-23.8
3,COc1ccc(OC)c(CCNC(=O)CCc2nnc3ccc(N4CCOCC4)nn23)c1,16.1
4,O=C(NCc1ccco1)/C(=C/c1ccco1)NC(=O)c1ccccc1,4.34
5,O=[N+]([O-])c1ccc(SCCc2ccncc2)cc1,-63.7
6,COC(=O)c1c(C)n(-c2ccc(C)cc2)c2ccc(O)cc12,-3.54
7,CN(C(=O)c1ccccc1C(=O)OCC(=O)Nc1ccc(OC(F)F)cc1)c1ccccc1,-54
8,O=C(CCCCCN1C(=O)[C@@H]2Cc3ccccc3CN2C1=O)N[C@@H](Cc1ccc(O)cc1)C(=O)O,1.02
9,Cc1cc(C(=O)NCC(=O)OCC(=O)N(C(C)C)C(C)C)ccc1[N+](=O)[O-],10.6
10,CCN(CC(=O)NCc1ccc(Cl)cc1)C(=O)c1oc2ccccc2c1C,-54.5
11,Cc1ccc(NS(=O)(=O)c2ccc(C(=O)NNC(=O)c3ccccc3O)cc2)cc1,0.906
12,CC(=O)n1cc([C@H]2C=C(C(=O)N3CCN(Cc4ccc5c(c4)OCO5)CC3)O[C@@H](OCCCCO)C2)c2ccccc21,-32.7
13,CC1CN(C(=O)/C=C/c2ccccc2[N+](=O)[O-])CC(C)O1 (stereo not shown),-4.44
14,Cc1ccccc1NS(=O)(=O)c1ccc(OCC(=O)NCc2cccnc2)cc1,-32.8
15,CC1CC(C)CN(C(=O)CCCn2c(=S)[nH]c3ccccc3c2=O)C1 (stereo not shown),-3.01
16,CC1(C)CC(=O)C(N=Nc2ccc(F)cc2)=C(O)C1,-4.21
17,O=S(=O)(Nc1ccccc1O)c1cccc2cccnc12,8.14
18,O=C(c1ccc2nc3ccc(Cl)cc3c(=O)n2c1)N1CCC2(CC1)OCCO2,-40.3
19,O=C(Nc1ccc(S(=O)(=O)N2CCCC2)cc1)c1cccc(OC(F)F)c1,-54.3
20,COc1ccc(OCC(Cn2cnc3ccccc32)OC(C)=O)cc1.Cl (stereo not shown),-26
21,CCc1ccc(OCC(O)CN2CCCC2)cc1.Cl (stereo not shown),-13.8
22,CSc1ncc(C(=O)Nc2cccc(C)c2C)c(C)n1,9.56
23,CCOC(=O)N1CCC(NC(=O)C(NS(=O)(=O)c2ccc3c(c2)CCN3C(=O)CC)C(C)C)CC1 (stereo not shown),-6.47

row,SMILES,"hERG current change (%, negative = inhibition) at 10uM [%]"
1,CC1CN(c2nc3c(c(=O)n(Cc4ccc(Cl)c(Cl)c4)c(=O)n3C)n2C)CC(C)O1 (stereo not shown),-35.7
2,S=c1[nH]c2ccc(Cl)cc2s1,21.1
3,COc1ccccc1N1CCN(C2CC(=O)N(c3cccc(Br)c3)C2=O)CC1 (stereo not shown),-53.7
4,NNC(=O)c1cncn1-c1ccc(F)cc1,23.7
5,OCCCc1nc2ccccc2n1CCCCOc1ccccc1,-57.2
6,COc1ccc2[nH]c3c(c2c1)CCNC3(C)CCc1ccc(Cl)nc1 (stereo not shown),-51.6
7,O=C(CN1CCOCC1)Nc1ccccc1Sc1ccccc1,-31.3
8,S=C(Nc1ccc(Br)cc1Cl)NN1CCOCC1,-8.03
9,Cc1ccc(C(=O)Nc2nc3ccc(S(C)(=O)=O)cc3s2)o1,-0.566
10,Cc1cc(N2CCC(C)CC2)nc2cccc(O)c12,-28.7
11,CC1CC(C)CN(CCCn2c(=S)[nH]c3ccccc3c2=O)C1 (stereo not shown),-53
12,Cc1ccc(O)c(C2=Nc3ccccc3N=C(c3cccc([N+](=O)[O-])c3)C2)c1,20.9
13,Cc1ccc(SCC(=O)OCC(=O)N(C)CC(=O)Nc2ccc(F)cc2)cc1C,-38.7
14,Cc1cc(NS(=O)(=O)c2ccc(NC(=O)CCc3ccccc3)cc2)no1,12.2
15,CC(C)N1C(=O)CCC1C(=O)NC1CCCC1 (stereo not shown),-3.05
16,COc1cc(NC(=O)c2cc([N+](=O)[O-])ccc2NC(=O)CNC2CCCCC2C)cc(OC)c1 (stereo not shown),20.3
17,COc1ccc(-n2c(-c3ccc(Cl)cc3)c[n+]3c2CCc2ccccc2-3)cc1.[Br-],-78.4
18,O=[N+]([O-])c1ccc(N2CCN(CCOCCO)CC2)c([N+](=O)[O-])c1,-45.6
19,COc1ccccc1N1CCN(C(=O)Cn2ncc3c([nH]c4ccccc43)c2=O)CC1,4.74
20,Cc1cc(C(=O)NCC(=O)OCC(=O)NCCc2ccccc2)ccc1[N+](=O)[O-],-16.9
21,O=C(O)[C@H]1CCCC[C@H]1C(=O)Nc1ccc(Nc2ccccc2)cc1,4.15
22,COc1ccc2[nH]c(=O)c(CN(Cc3cccnc3)C(=O)Nc3ccccc3)cc2c1,-54.6
23,Cc1c(-c2ccccc2)oc2c(C(=O)N3CCN(c4ccccc4F)CC3)cccc2c1=O,-8.63

# Source: PMC4336329 (PLoS ONE, 2015)
